# Results taken from article PMC11062922 (Nature Chemical Biology, 2023).
# Where two headings read alike, the source gives them in different places.
# What was measured:
# AAK1 = system: AAK1; set-up: species or system human, MV4-11 + K-562 + COLO205 + SK-N-BE2 + OVCAR-8; details: read-out: apparent Kd, n = 1
# CSNK2A1;CSNK2A3 = system: CSNK2A1;CSNK2A3; set-up: species or system human, MV4-11 + K-562 + COLO205 + SK-N-BE2 + OVCAR-8; details: read-out: apparent Kd, n = 1
# FLT4 = system: FLT4; set-up: species or system human, MV4-11 + K-562 + COLO205 + SK-N-BE2 + OVCAR-8; details: read-out: apparent Kd, compound concentrations: 100 nM and 1000 nM (sheet 'Samples'), n = 1
# GAK = system: GAK; set-up: species or system human, MV4-11 + K-562 + COLO205 + SK-N-BE2 + OVCAR-8; details: read-out: apparent Kd, n = 1
# GSK3A = system: GSK3A; set-up: species or system human, MV4-11 + K-562 + COLO205 + SK-N-BE2 + OVCAR-8; details: read-out: apparent Kd, compound concentrations: 100 nM and 1000 nM (sheet 'Samples'), n = 1
# GSK3B = system: GSK3B; set-up: species or system human, MV4-11 + K-562 + COLO205 + SK-N-BE2 + OVCAR-8; details: read-out: apparent Kd, compound concentrations: 100 nM and 1000 nM (sheet 'Samples'), n = 1
# PAK4 = system: PAK4; set-up: species or system human, MV4-11 + K-562 + COLO205 + SK-N-BE2 + OVCAR-8; details: read-out: apparent Kd, compound concentrations: 100 nM and 1000 nM (sheet 'Samples'), n = 1
# PKN1 = system: PKN1; set-up: species or system human, MV4-11 + K-562 + COLO205 + SK-N-BE2 + OVCAR-8; details: read-out: apparent Kd, compound concentrations: 100 nM and 1000 nM (sheet 'Samples'), n = 1
# Q6ZSR9 = Q6ZSR9 (human, UniProt Q6ZSR9); set-up: species or system MV4-11 + K-562 + COLO205 + SK-N-BE2 + OVCAR-8; details: read-out: apparent Kd, n = 1
# Q6ZSR9, sequence (Q6ZSR9 whole entry, looked up): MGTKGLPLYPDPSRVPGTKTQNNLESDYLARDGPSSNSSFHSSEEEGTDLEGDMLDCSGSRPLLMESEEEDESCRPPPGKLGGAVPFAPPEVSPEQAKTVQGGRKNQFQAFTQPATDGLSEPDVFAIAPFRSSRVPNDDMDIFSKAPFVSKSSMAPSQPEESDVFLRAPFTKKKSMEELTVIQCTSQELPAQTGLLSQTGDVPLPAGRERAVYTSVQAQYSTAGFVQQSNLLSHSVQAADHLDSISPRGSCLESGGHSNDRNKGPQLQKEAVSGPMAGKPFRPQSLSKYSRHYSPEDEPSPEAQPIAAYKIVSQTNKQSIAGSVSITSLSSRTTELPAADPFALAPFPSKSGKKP
# RET = system: RET; set-up: species or system human, MV4-11 + K-562 + COLO205 + SK-N-BE2 + OVCAR-8; details: read-out: apparent Kd, compound concentrations: 100 nM and 1000 nM (sheet 'Samples'), n = 1
# SIK2 = system: SIK2; set-up: species or system human, MV4-11 + K-562 + COLO205 + SK-N-BE2 + OVCAR-8; details: read-out: apparent Kd, n = 1
# CLK4 = system: CLK4; set-up: species or system human, MV4-11 + K-562 + COLO205 + SK-N-BE2 + OVCAR-8; details: read-out: apparent Kd, n = 1
# BMP2K = system: BMP2K; set-up: species or system human, MV4-11 + K-562 + COLO205 + SK-N-BE2 + OVCAR-8; details: read-out: apparent Kd, n = 1
# CSNK2A2 = system: CSNK2A2; set-up: species or system human, MV4-11 + K-562 + COLO205 + SK-N-BE2 + OVCAR-8; details: read-out: apparent Kd, n = 1
# FLT3 = system: FLT3; set-up: species or system human, MV4-11 + K-562 + COLO205 + SK-N-BE2 + OVCAR-8; details: read-out: apparent Kd, n = 1
# NUAK1 = system: NUAK1; set-up: species or system human, MV4-11 + K-562 + COLO205 + SK-N-BE2 + OVCAR-8; details: read-out: apparent Kd, n = 1
# MELK = system: MELK; set-up: species or system human, MV4-11 + K-562 + COLO205 + SK-N-BE2 + OVCAR-8; details: read-out: apparent Kd; compound concentrations: 100 nM and 1000 nM (sheet 'Samples'), CATDS: 1.3446305906565099E-2; n = 1
# PKN3 = system: PKN3; set-up: species or system human, MV4-11 + K-562 + COLO205 + SK-N-BE2 + OVCAR-8; details: read-out: apparent Kd; compound concentrations: 100 nM and 1000 nM (sheet 'Samples'), CATDS: 6.8634871166861197E-3; n = 1
# [1] = compound concentrations:100 nM and 1000 nM (sheet 'Samples')
compound,measurement,setting,value
Cc1ccccc1-n1ncc(C(=O)c2ccccc2)c1N [RO1151248-000],potency estimated from few doses,"AAK1; compound concentrations: 100 nM and 1000 nM (sheet 'Samples'), CATDS: 2.38860019962077E-2",0.914 µM
same,potency estimated from few doses,"CSNK2A1;CSNK2A3; compound concentrations: 100 nM and 1000 nM (sheet 'Samples'), CATDS: 1.72589051675766E-2",2.25 µM
same,potency estimated from few doses,FLT4; CATDS: 1.8880298651143101E-2,1.67 µM
same,potency estimated from few doses,"GAK; compound concentrations: 100 nM and 1000 nM (sheet 'Samples'), CATDS: 3.2430470905267197E-2",0.506 µM
same,potency estimated from few doses,GSK3A; CATDS: 2.9908240641474598E-2,0.584 µM
same,potency estimated from few doses,GSK3B; CATDS: 2.52342080828949E-2,0.813 µM
same,potency estimated from few doses,PAK4; CATDS: 2.19543905026186E-2,1.11 µM
same,potency estimated from few doses,PKN1; CATDS: 1.7045557740064301E-2,2.35 µM
same,potency estimated from few doses,"Q6ZSR9; compound concentrations: 100 nM and 1000 nM (sheet 'Samples'), CATDS: 2.32948628287949E-2",0.967 µM
same,potency estimated from few doses,RET; CATDS: 2.2142525707208802E-2,1.09 µM
same,potency estimated from few doses,"SIK2; compound concentrations: 100 nM and 1000 nM (sheet 'Samples'), CATDS: 2.40988460516664E-2",0.897 µM
O=C1N=C(NCc2c(Cl)cccc2Cl)S/C1=C\c1ccc2ncccc2c1 [RO4600445-000],potency estimated from few doses,"AAK1; compound concentrations: 100 nM and 1000 nM (sheet 'Samples'), CATDS: 0.26661690920713499",1.13 µM
same,potency estimated from few doses,"CLK4; compound concentrations: 100 nM and 1000 nM (sheet 'Samples'), CATDS: 0.27673451036998298",1.05 µM
same,potency estimated from few doses,"Q6ZSR9; compound concentrations: 100 nM and 1000 nM (sheet 'Samples'), CATDS: 0.220638600653874",1.68 µM
COC(=O)c1cccc(NC(=O)NC2CCN(c3ccnc(Nc4cc(OC)c(OC)c(OC)c4)n3)C2)c1 (stereo not shown) [GSK1379767A],potency estimated from few doses,"AAK1; compound concentrations: 100 nM and 1000 nM (sheet 'Samples'), CATDS: 0.10680715656565699",1.51 µM
CC(C)Oc1ccc2c(-c3ccnc(Nc4ccc(N5CCN(C)CC5)cc4)n3)cnn2n1 [GW696155X],potency estimated from few doses,AAK1; [1],0.0354 µM
same,potency estimated from few doses,BMP2K; [1],0.344 µM
same,potency estimated from few doses,CLK4; [1],1.57 µM
same,potency estimated from few doses,CSNK2A1;CSNK2A3; [1],0.416 µM
same,potency estimated from few doses,CSNK2A2; [1],0.201 µM
same,potency estimated from few doses,FLT3; [1],0.479 µM
same,potency estimated from few doses,GAK; [1],0.454 µM
same,potency estimated from few doses,NUAK1; [1],1.03 µM
same,potency estimated from few doses,Q6ZSR9; [1],0.0396 µM
same,potency estimated from few doses,SIK2; [1],0.781 µM
NCC(NC(=O)c1cc(-c2cn[nH]c2)c(-c2ccnc3[nH]ccc23)s1)c1ccccc1.NCC(NC(=O)c1cc(-c2cn[nH]c2)c(-c2ccnc3[nH]ccc23)s1)c1ccccc1.O=C(O)C(F)(F)F.O=C(O)C(F)(F)F (stereo not shown) [GSK1325775A],potency estimated from few doses,"AAK1; compound concentrations: 100 nM and 1000 nM (sheet 'Samples'), CATDS: 3.6567153264384103E-2",1.07 µM
same,potency estimated from few doses,"BMP2K; compound concentrations: 100 nM and 1000 nM (sheet 'Samples'), CATDS: 3.9732447761342798E-2",0.847 µM
same,potency estimated from few doses,PKN1; CATDS: 2.9340466494355399E-2,2.31 µM
same,potency estimated from few doses,"Q6ZSR9; compound concentrations: 100 nM and 1000 nM (sheet 'Samples'), CATDS: 4.0068531071680201E-2",0.829 µM
O=C(O)C(F)(F)F.O=C(O)C(F)(F)F.O=c1[nH]ccc2nc(N[C@@H]3CCCNC3)nc(Nc3ccc(S(=O)(=O)N4CCOCC4)cc3)c12.O=c1[nH]ccc2nc(N[C@@H]3CCCNC3)nc(Nc3ccc(S(=O)(=O)N4CCOCC4)cc3)c12 [GSK2177277A],potency estimated from few doses,"AAK1; compound concentrations: 100 nM and 1000 nM (sheet 'Samples'), CATDS: 1.8142496176493599E-2",0.0641 µM
same,potency estimated from few doses,"BMP2K; compound concentrations: 100 nM and 1000 nM (sheet 'Samples'), CATDS: 3.1293832570600401E-2",0.0236 µM
same,potency estimated from few doses,"CSNK2A1;CSNK2A3; compound concentrations: 100 nM and 1000 nM (sheet 'Samples'), CATDS: 9.7881749935300605E-3",0.292 µM
same,potency estimated from few doses,"CSNK2A2; compound concentrations: 100 nM and 1000 nM (sheet 'Samples'), CATDS: 1.40967137709553E-2",0.111 µM
same,potency estimated from few doses,"FLT3; compound concentrations: 100 nM and 1000 nM (sheet 'Samples'), CATDS: 9.0751024069003396E-3",0.37 µM
same,potency estimated from few doses,FLT4; CATDS: 8.0407033957096193E-3,0.563 µM
same,potency estimated from few doses,"GAK; compound concentrations: 100 nM and 1000 nM (sheet 'Samples'), CATDS: 7.9677595893025404E-3",0.583 µM
same,potency estimated from few doses,GSK3A; CATDS: 2.6961640495366201E-2,0.0304 µM
same,potency estimated from few doses,GSK3B; CATDS: 2.05762593754709E-2,0.0498 µM
same,potency estimated from few doses,MELK,0.125 µM
same,potency estimated from few doses,"NUAK1; compound concentrations: 100 nM and 1000 nM (sheet 'Samples'), CATDS: 0.191214314920645",0.00202 µM
same,potency estimated from few doses,PAK4; CATDS: 1.6910585220633E-2,0.0742 µM
same,potency estimated from few doses,PKN1; CATDS: 1.2984656701456401E-2,0.136 µM
same,potency estimated from few doses,PKN3,1.09 µM
same,potency estimated from few doses,"Q6ZSR9; compound concentrations: 100 nM and 1000 nM (sheet 'Samples'), CATDS: 1.64498976329738E-2",0.0787 µM
same,potency estimated from few doses,RET; CATDS: 2.8395704553292499E-2,0.0278 µM
same,potency estimated from few doses,"SIK2; compound concentrations: 100 nM and 1000 nM (sheet 'Samples'), CATDS: 1.8714442667333402E-2",0.0601 µM
